# Bioassay records from PubChem BioAssay.
# This is a sample that favours compounds with a hit; in the whole collection about 18% have one here.
# IL1B secr inh = blocks inflammasome-driven IL-1 beta release; activity change, % at 57.5 µM; THP-1 LPS/ATP IL-1B secretion, AlphaLISA, 16 h; hits give low values; AID 743279; hit rate 4.7% among 360,000; in the data active means activity change below about -50%; inconclusive means mostly about -30% to -49%
#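 THP-1 cells pretreated 1 hr with compounds (up to 57.5 uM final), then stimulated with LPS (250 ng/mL final) plus ATP (1.25 mM final); secreted IL-1B measured by AlphaLISA after 16 hr, decreased signal indicating inhibition.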
# CtBP-E1A blk = CtBP/E1A binding inhibition; AlphaScreen GST-E1A/His-CtBP binding, 1536-well; hits give low values; activity change, % (concentration not given with the values); hit rate 0.49% among 340,000; AID 651724; in the data active means activity change below about -65%; inconclusive means mostly about -30% to -63%
#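 AlphaScreen with 125 nM GST-E1A and 125 nM His-CtBP (5X stocks) in Tris pH 8.0, 300 mM NaCl, BSA, Tween 20, TCEP. Compounds preincubated 2 h at 37 deg C, then glutathione donor/nickel acceptor beads added for 1 h at 37 deg C in dark.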
# TDP1 cell CPT = DT40-hTDP1 cell growth loss with CPT. hit rate 12% among 420,000. AID 686979. chicken DT40 Tdp1-/-;hTDP1 cells + 20 nM CPT, ATP luminescence, 48 h. Potency, µM (doses to about 46.2 µM), for the others: top-dose activity change, negative = growth inhibition, most hits filed as inhibitors; further: potency means the concentration at half of the fitted maximal effect; nearly all actives have a fitted effect of over 55% in size
#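 Chicken DT40 Tdp1-/- cells stably complemented with human TDP1 were seeded at 400 cells/well in medium containing 20 nM camptothecin, exposed to pin-transferred compounds, and grown at 37 °C for at least 48 hr. Viability was read as ATP luminescence.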
# TDP1 inh = inhibitors of human tyrosyl-DNA phosphodiesterase TDP1; Q9NUW8; hit rate 0.28% among 350,000; recombinant TDP1, AlphaScreen DNA substrate cleavage; Potency, µM (series often up to 130 µM), for the others: at the highest dose activity change, negative = inhibition, hits mostly inhibitors; further: potency means the concentration at half of the fitted maximal effect; nearly all actives have a fitted effect of over 40% in size
# Target sequence (Q9NUW8 whole entry, looked up): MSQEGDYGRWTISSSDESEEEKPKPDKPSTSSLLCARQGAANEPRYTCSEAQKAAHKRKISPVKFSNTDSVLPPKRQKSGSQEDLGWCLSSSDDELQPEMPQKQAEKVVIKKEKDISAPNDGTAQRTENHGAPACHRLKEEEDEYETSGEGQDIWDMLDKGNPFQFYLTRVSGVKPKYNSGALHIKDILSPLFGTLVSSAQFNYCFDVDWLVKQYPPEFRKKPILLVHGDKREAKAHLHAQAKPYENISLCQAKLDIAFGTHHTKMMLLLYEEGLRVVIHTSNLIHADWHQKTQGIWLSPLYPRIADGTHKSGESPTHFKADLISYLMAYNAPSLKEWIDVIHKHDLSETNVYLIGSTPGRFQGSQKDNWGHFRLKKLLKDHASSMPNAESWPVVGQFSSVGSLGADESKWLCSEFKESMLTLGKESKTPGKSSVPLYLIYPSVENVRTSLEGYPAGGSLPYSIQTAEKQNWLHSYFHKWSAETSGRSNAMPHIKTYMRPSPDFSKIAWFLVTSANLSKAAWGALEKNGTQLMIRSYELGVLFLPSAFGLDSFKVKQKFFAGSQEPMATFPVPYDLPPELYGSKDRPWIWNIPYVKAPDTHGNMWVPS
#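 Enzyme-compound mixtures sat 15 min at room temperature, followed by a 5 min reaction with 15 nM final substrate and 10 min with AlphaScreen beads. Recombinant human Tdp1 was used at 1 nM final.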
# Six1-Eya2 inh = Six1/Eya2 interaction inhibition; hit rate 0.56% among 360,000; Q15475+O00167; AlphaScreen GST-Six1/His-Eya2 binding, biochemical; hits give low values; activity change, % (test concentration not listed); AID 651725; in the data active means activity change below about -65%; inconclusive means mostly about -30% to -63%
#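 GST-Six1 + His-Eya2 (5X stock: 250/500 nM); Tris pH 8.0, 300 mM NaCl, 0.05% BSA, 0.02% Tween 20; GSH donor/Ni acceptor beads; 1 h 37 °C dark; AlphaScreen readout.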
# TDP1 cell noCPT = qHTS for Inhibitors of human tyrosyl-DNA phosphodiesterase 1 (TDP1): qHTS in cells in absence of CPT. Potency, µM (top dose mostly 46.2 µM), without a hit: at the top dose activity change, negative = growth inhibition, actives largely listed as inhibitors. AID 686978, 2013. DT40 Tdp1-/- hTDP1 cells, no CPT, ATP luminescence, 48 h. hit rate 15% among 420,000; further: potency means the concentration at half of the fitted maximal effect; nearly all actives have a fitted effect of over 55% in size
#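 DT40 Tdp1-/-;hTDP1 cells, no CPT (DMSO vehicle only), 400 cells/well; compounds pin-transferred; ≥48 hr, 37 °C; CellTiter-Glo 30 min RT dark, luminescence read.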
# Active calls of the source: *; ? = inconclusive; . = not tested or not shown. Unless noted, the call rests on the fitted dose curve; in most records, active means well fitted curve in the direction sought with a large enough effect; inconclusive means small, poorly fitted or top-dose-only effect, or another doubt; inactive means no such curve, though single readings can be large; an effect the other way counts as inactive or inconclusive. On the % scale 0 is the no-effect control and ±100 the full control effect.
SMILES,IL1B secr inh,CtBP-E1A blk,TDP1 cell CPT,TDP1 inh,Six1-Eya2 inh,TDP1 cell noCPT
CN(C)c1ccc(NC(=O)CC(NCc2ccccn2)C(=O)O)cc1 (configuration not stated),20,7,-4%,5%,-92*,-1%
O=C(c1ccc(F)cc1)n1nc(-c2ccc(Cl)cc2)nc1NCc1ccco1,.,.,.,7%,.,.
O=C(O)c1ccc(N/N=C/C(Br)=C/c2ccccc2)cc1,-14,-13,5.8µM*,7%,-12,7.3µM*
COc1cc(NC(=O)c2c(C)oc3c2C2=NCCN2C=N3)cc(OC)c1OC,.,.,-14%,6%,.,?
O=C1SC(SC(=Nc2ccccc2)Nc2ccccc2)C(=O)N1c1ccccc1 (configuration not stated),-10,-14,15µM*,5%,-15,?
C[C@H]1CN(c2ccccc2)C(=O)[C@@H]1CC(=O)Nc1ccccc1,-19,4,7%,.,0,-27%
COc1ccccc1NC(=S)NC1CCCCCCCCCCC1,5,.,10µM*,7%,-6,21µM*
COc1ccc(C(=O)Nc2nc(C)cs2)cc1S(=O)(=O)N1CCOCC1,2,-6,3%,.,-7,4%
NC(=O)c1cc2cc(Br)ccc2oc1=NCc1ccccc1,-65*,-6,-25%,3%,2,-29%
CCCc1nc2ccccc2n1CCc1ccccc1,-6,8,29µM*,0%,3,21µM*
Cc1cc(C)n(CC(=O)NCc2cc(-c3nn(C)c(=O)c4ccccc34)ccc2C)n1,-1,-1,?,-2%,-6,16µM*
CC(=O)Nc1cccc(NC(=O)c2ccccc2OCc2ccccc2)c1,?,-2,?,-6%,-2,?
Cc1cc(NC(=O)c2ccc3[nH]c(C)c(C)c3c2)ccn1,-58*,-12,21µM*,.,-13,26µM*
Cc1ccc(CNc2ccc3nnc(-c4ccccc4)n3n2)cc1,22,-2,3.7µM*,3%,-3,2.3µM*
C=CCOC(=O)CCC(=O)Nc1cc(OC)nc(OC)n1,-7,-4,-18%,-3%,-2,-5%
CC(CNC(=O)C1CCN(C(=O)c2cc3sccc3n2C)CC1)c1ccccc1 (configuration not stated),.,.,?,-3%,.,?
CC1(C)CN=c2s/c(=C\c3ccc(Cl)cc3)c(=O)n2C1,-86*,0,12µM*,-2%,8,18µM*
COc1ccc(/C=C/C(=O)Nc2ccc(C(C)=O)cc2)cc1S(=O)(=O)N1CCOCC1,12,-4,0%,.,0,-21%
COc1ccc(OC)c(C2=CC(=O)C[C@H](c3ccc4c(c3)OCO4)C2)c1,6,-10,7.3µM*,4%,-17,10µM*
CN(C)/C=N/c1nc(-c2ccc3ccccc3c2)cs1,-61*,-11,-25%,.,-15,-1%
CCOc1ccc(/C=N/NC(=O)Cc2cccs2)cc1,.,-4,4%,.,-5,-15%
Cc1occc1-c1nnc(SCC(=O)NCc2cccs2)n1CC1CCCO1 (configuration not stated),15,4,0%,8%,3,5%
O=C(OCCNC(=O)c1ccc2ccccc2n1)c1cccnc1,-3,12,-14%,4%,0,-13%
